Drawing on PubChem BioAssay (NCI), this text covers growth for 29 compounds.

The structures appear in SMILES notation. About 83,000 compounds went through this panel and 20% of them were active in at least one assay; those are over-represented in the sample as a whole.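 The test compound was applied at a single concentration to cells in 96-well plates for 48 hours, and percent growth was recorded.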 A number with no mark means an inactive call. Calls of active or inactive are those of the source. The calls were made as follows: active = growth percent below 10; inactive = the rest.

What all share (experiment): NCI-60 one-dose screen, 48 h (100 = growth as untreated, 0 = no growth, -100 = all killed)
Settings in all cases: 10 µM unless noted

Experiment [1] concerns T-47D breast.
Experiment [2] has as its system BT-549 breast.
For experiment [3], the system named is MDA-MB-435 melanoma.
For experiment [4], the system named is SW-620 colon.
Experiment [5] has as its system MCF7 breast.
Experiment [6] has as its system HCT-116 colon.
The subject of experiment [7] is HCC-2998 colon.
Experiment [8] has as its system KM12 colon.

Regarding `C=C1C(=O)O[C@H]2[C@H]1CC/C(COC(=O)/C=C\C(=O)NCc1ccc(Cn3c(=O)sn(CCCI)c3=O)cc1)=C\CC[C@@]1(C)O[C@@H]21`, the growth in experiment [1] was -48.3% (active); in experiment [2], -56.2% (active); in experiment [3] it was -83.8% (active); in experiment [4] it was -76.3% (active); in experiment [5], -53.5% (active); in experiment [6], -48.8% (active). The values for the growth in experiment [7] and in experiment [8] were -77.8% (active) and -77% (active), respectively.
For `CN(C)S(=O)(=O)n1cnc([C@@H]2[C@@H]3C(=O)OC[C@@H]3C[C@]23N=CN(Cc2ccccc2)C3=O)c1`, the growth in experiment [1] was 102%; in experiment [2] it was 116%; in experiment [3], 108%; in experiment [4] it was 97.3%; in experiment [5] it was 100%; in experiment [6], 100%. Also, the growth was 98.6% in experiment [7] and 104% in experiment [8].
As to `Cc1cc(Cc2cc(C)cc(C(C)(C)C)c2O)c(O)c(C(C)(C)C)c1`, the growth in experiment [1] was 9.69% (active); in experiment [2], 74.1%; in experiment [3], 52.2%; in experiment [4], 39.8%; in experiment [5] it was 12.8%; in experiment [6] it was 8.68% (active). The growth in experiment [7] was 31.6%; in experiment [8] it was 29.8%.
`Cc1c(Cl)cccc1NS(=O)(=O)c1ccccc1`: the growth was 109% in experiment [1]; 105% in experiment [2]; 101% in experiment [3]; 106% in experiment [4]; 107% in experiment [5]; 104% in experiment [6]. Moreover, the values for the growth in experiment [7] and in experiment [8] were 109% and 116%, respectively.
Take `C(=C\c1nc2ccccc2[nH]1)/c1nc2ccccc2[nH]1`: the growth in experiment [1] is 78.2%; in experiment [2] it was 118%; in experiment [3] it was 104%; in experiment [4] it was 108%; in experiment [5], 74.4%; in experiment [6], 104%. The growth in experiment [7] is 88.4%; in experiment [8] it was 98.1%.
With `CCCN1CCN(c2ccc3nc(-c4ccc5nc(-c6ccc(OCC)c(OCC)c6)[nH]c5c4)[nH]c3c2)CC1`, the growth in experiment [1] was 10.7%; in experiment [2], -64% (active); in experiment [3], -88.2% (active); in experiment [4], -65.9% (active); in experiment [5] it was -59.5% (active); in experiment [6], -83.4% (active). Also, the growth was -79.5% (active) in experiment [7] and -54.8% (active) in experiment [8].
In the case of `Cc1cccc(-c2cc(O)c(C(=O)N3CCOCC3)s2)c1`, the growth is 18.9% in experiment [1]; 51.2% in experiment [2]; -50% (active) in experiment [3]; 28% in experiment [4]; 19.5% in experiment [5]; 27.7% in experiment [6]. For the same compound, the growth in experiment [7] is 63.2%; in experiment [8], 25.5%.
For the compound `CC(=O)NCC(=O)Nc1ccc(-c2nnc3ccccn23)nc1.CC(=O)NCC(=O)Nc1ccc(-c2nnc3ccccn23)nc1.[Pt+2]`, the growth was 105% in experiment [1]; 114% in experiment [2]; 114% in experiment [3]; 105% in experiment [4]; 110% in experiment [5]; 95.4% in experiment [6]. In addition, the results for the growth in experiment [7] and in experiment [8] were 106% and 109%, respectively.
For the compound `CN1CCC(=C2c3ccccc3C=Cc3ccccc32)CC1`, the growth in experiment [1] is 72.6%; in experiment [2] it was 113%; in experiment [3] it was 80.2%; in experiment [4] it was 81.1%; in experiment [5], 80.5%; in experiment [6], 66.3%. Besides, the growth was 92.5% in experiment [7] and 94.4% in experiment [8].
With `Cc1ccc(NC(=O)C(Cl)Cl)cc1`, the growth in experiment [1] was 96.6%; in experiment [2], 110%; in experiment [3], 107%; in experiment [4], 106%; in experiment [5], 94.6%; in experiment [6], 96.5%. Besides, the growth in experiment [7] was 115%; in experiment [8], 104%.
As to `Cc1nc(Nc2cccc(NC(=O)Nc3ccc(Cl)cc3)c2)c2ccccc2n1`, the growth in experiment [1] was 71.2%; in experiment [2], 101%; in experiment [3] it was 79.3%; in experiment [4] it was 46.7%; in experiment [5] it was 78.1%; in experiment [6] it was 67.1%. Besides, the values for the growth in experiment [7] and in experiment [8] were 106% and 69.7%, respectively.
Consider `CC(=O)Nc1nccs1`, for which the growth in experiment [1] is 97.7%; in experiment [2], 112%; in experiment [3], 106%; in experiment [4], 92.5%; in experiment [5], 91.2%; in experiment [6], 101%. Besides, the values for the growth in experiment [7] and in experiment [8] were 102% and 96%, respectively.
In the case of `CCN(CC)CCOc1ccc(/C(=C(\C)c2ccc(F)c(OC)c2)c2ccc(Cl)cc2)cc1`, the growth in experiment [1] is 18.8%; in experiment [2] it was 59.7%; in experiment [3], 15%; in experiment [4], -7.8% (active); in experiment [5], -3.59% (active); in experiment [6], 1.56% (active). The growth in experiment [7] was -33.2% (active); in experiment [8], -3.3% (active).
For `N=C(N)c1ccc(-c2ccc(-c3ccc(Cl)cc3Cl)o2)nc1`, the growth in experiment [1] is 59.2%; in experiment [2], 94.7%; in experiment [3] it was -92.1% (active); in experiment [4], -68.7% (active); in experiment [5], -54.6% (active); in experiment [6] it was -75.5% (active). The results for the growth in experiment [7] and in experiment [8] were -34.3% (active) and -35.5% (active), respectively.
`C=C(C=O)C1CCC2(C(=O)O)CCC3(C)C(CCC4C5(C)CCC(O)C(C)(C)C5CCC43C)C12` (configuration not stated): the growth in experiment [1] is 45%; in experiment [2] it was 17.4%; in experiment [3], 16%; in experiment [4], -14.5% (active); in experiment [5] it was 6.07% (active); in experiment [6], -92.3% (active). For the same compound, the growth is -85.2% (active) in experiment [7] and -87.8% (active) in experiment [8].
As to `CCCCS(=O)(=O)Oc1ccc(-c2nc(C)c(C(=O)OCC)s2)cc1C=O`, the growth in experiment [1] was 80.6%; in experiment [2] it was 72.2%; in experiment [3], 37.1%; in experiment [4], 30.2%; in experiment [5], 35.6%; in experiment [6] it was 8.67% (active). Moreover, the values for the growth in experiment [7] and in experiment [8] were 94.4% and 57%, respectively.
In the case of `COc1cc(CNC(=O)/C=C/C=C/c2ccc3c(c2)OCO3)ccc1OCc1cn(-c2ccc(Cl)c(Cl)c2)nn1`, the growth in experiment [1] was -4.43% (active); in experiment [2], -8.89% (active); in experiment [3], -18.3% (active); in experiment [4] it was -33.4% (active); in experiment [5], -46.2% (active); in experiment [6] it was -30.6% (active). Moreover, the growth is 51.1% in experiment [7] and 1.12% (active) in experiment [8].
Take `CCOC(=O)c1sc2ccc(NCc3nc[nH]c3C)cc2c1NC(=O)c1cc(OC)c(OC)c(OC)c1`: the growth in experiment [1] is 76.2%; in experiment [2] it was 94.8%; in experiment [3] it was 71.7%; in experiment [4], 79.8%; in experiment [5], 62.6%; in experiment [6], 55.4%. Moreover, the growth in experiment [7] was 106%; in experiment [8], 93.7%.
Regarding `CCOc1ccc2nc(-c3cccc(OCC(=O)NC(C)C)c3)nc(Nc3ccc(-c4cn[nH]c4)cc3)c2c1`, the growth in experiment [1] was -25.2% (active); in experiment [2], -44.2% (active); in experiment [3], 6.53% (active); in experiment [4], 7.06% (active); in experiment [5], -16.8% (active); in experiment [6], 5.64% (active). The growth was 24.6% in experiment [7] and 5.29% (active) in experiment [8].
As to `COc1ccc(-c2nnc(SCC(=O)NC3=NN=C(c4ccccc4)CS3)o2)cc1`, the growth in experiment [1] is 78.4%; in experiment [2] it was 104%; in experiment [3] it was 97.1%; in experiment [4] it was 98.3%; in experiment [5], 102%; in experiment [6], 94.2%. The growth in experiment [7] is 105%; in experiment [8] it was 102%.
For `CNC=O`, the growth in experiment [1] was 98.3%; in experiment [2] it was 168%; in experiment [3] it was 96.9%; in experiment [4] it was 93.5%; in experiment [5], 99.3%; in experiment [6], 95.8%. For the same compound, the growth in experiment [7] is 174%; in experiment [8], 95.5%.
Take `CCCCCCCCc1cc[n+](CC(=O)c2ccc(Br)cc2)cc1`: the growth in experiment [1] was -16.6% (active); in experiment [2], 77.8%; in experiment [3] it was -15.1% (active); in experiment [4], -33.7% (active); in experiment [5] it was -74% (active); in experiment [6] it was -43.1% (active). The growth in experiment [7] was -67.4% (active); in experiment [8] it was -56.8% (active).
`CCNCCNc1cc(-c2ccc(F)cc2)c(C#N)c2nc3ccccc3n12`: the growth in experiment [1] is 21.3%; in experiment [2], 70.9%; in experiment [3], -62.7% (active); in experiment [4] it was 10.8%; in experiment [5] it was 35.4%; in experiment [6], 24.5%. Besides, the figures for the growth in experiment [7] and in experiment [8] were 53.5% and 66.4%, respectively.
`CC(=O)c1sc(-c2ccccc2)cc1N`: the growth in experiment [1] was 83%; in experiment [2], 101%; in experiment [3], 94.1%; in experiment [4], 96.5%; in experiment [5], 97.7%; in experiment [6], 98.8%. Moreover, the growth in experiment [7] is 99.4%; in experiment [8], 104%.
In the case of `N#Cc1c(-c2ccc(C(F)(F)F)cc2)cc(N2CC(O)C2)n2c1nc1ccccc12`, the growth in experiment [1] was 36.1%; in experiment [2], 37.9%; in experiment [3] it was 83.7%; in experiment [4], 82.8%; in experiment [5], 81.6%; in experiment [6], 55.4%. The growth in experiment [7] was 95.6%; in experiment [8] it was 74.2%.
For the compound `O=S(=O)(Cc1ccccc1)c1nc2ccccc2s1`, the growth was 76.4% in experiment [1]; 35.8% in experiment [2]; 49% in experiment [3]; 26.3% in experiment [4]; 30.5% in experiment [5]; 9.47% (active) in experiment [6]. The growth in experiment [7] was 103%; in experiment [8] it was 93%.
Take `CCN(CCO)CC(=O)c1cc(Cl)cc(Cl)c1Cl`: the growth was 84% in experiment [1]; 93.7% in experiment [2]; 105% in experiment [3]; 102% in experiment [4]; 98.9% in experiment [5]; 98.9% in experiment [6]. In addition, the growth is 98.2% in experiment [7] and 102% in experiment [8].
As to `CCOc1cccnc1/C=N/NC(N)=S`, the growth in experiment [1] is 71.8%; in experiment [2] it was 51.6%; in experiment [3] it was 58.2%; in experiment [4] it was 40.8%; in experiment [5], 28.8%; in experiment [6] it was 32.6%. In addition, the growth in experiment [7] is 52.7%; in experiment [8] it was 36.2%.
Consider `CC(=O)c1cc2c(o1)C(=O)c1ccccc1C2=O`, for which the growth is -25.3% (active) in experiment [1]; -87.7% (active) in experiment [2]; -94.4% (active) in experiment [3]; -77.4% (active) in experiment [4]; -65.6% (active) in experiment [5]; -83.6% (active) in experiment [6]. For the same compound, the growth in experiment [7] is -87.8% (active); in experiment [8], -63.6% (active).
